Screening data deposited in PubChem by National Center for Advancing Translational Sciences (NCATS).
Sampled rows, rich in hits. Any-hit rate of the full collection: about 19%.
IL-1B inflam inh: inflammasome signaling inhibition, IL-1 beta readout. activity change, % at 57.5 µM. AID 743279. THP-1 LPS/ATP IL-1B secretion, AlphaLISA, 16 h; stronger effect = lower value. hit rate 4.7% among 360,000; in the data active means activity change below about -50%; inconclusive means mostly about -30% to -49%
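Secreted IL-1B measured by AlphaLISA bead assay after 16 h compound exposure of THP-1 cells; compounds (final up to 57.5 uM) added 1 h before LPS (250 ng/mL) and ATP (1.25 mM) stimulation; lower signal means less secretion.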
HT1080 IDH1KD tx: HT-1080 IDH1 knockdown cell toxicity (counter line); HT-1080 IDH1 knockdown viability, ATP luminescence, 48 h; Potency, µM (top dose mostly 46.1 µM), hits mostly cytotoxic; hit rate 2% among 360,000; AID 686971
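In this qHTS, HT-1080 cells depleted of IDH1 are exposed for 48 h at 37 °C to compound titrations. Toxicity is scored from CellTiter-Glo luminescence, with DMSO as full viability and medium alone as none.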
DT40 TDP1 CPT: DT40-hTDP1 cell growth loss with CPT | AID 686979 | hit rate 12% among 420,000 | chicken DT40 Tdp1-/-;hTDP1 cells + 20 nM CPT, ATP luminescence, 48 h | Potency, µM (doses to about 46.2 µM), most hits filed as inhibitors; further: nearly all actives have a fitted effect of over 55% in size
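Chicken DT40 Tdp1-/- cells stably complemented with human TDP1 were seeded at 400 cells/well in medium containing 20 nM camptothecin, exposed to pin-transferred compounds, and grown at 37 °C for at least 48 hr. Viability was read as ATP luminescence.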
DT40 TDP1 no CPT: qHTS for Inhibitors of human tyrosyl-DNA phosphodiesterase 1 (TDP1): qHTS in cells in absence of CPT; DT40 Tdp1-/- hTDP1 cells, no CPT, ATP luminescence, 48 h; Potency, µM (doses to about 46.2 µM), most hits filed as inhibitors; hit rate 15% among 420,000; further: nearly all actives have a fitted effect of over 55% in size
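Chicken DT40 Tdp1-/- cells stably complemented with human TDP1 were seeded at 400 cells/well with DMSO in place of 20 nM camptothecin. After compound pinning, cells grew at least 48 hr at 37 °C; viability read by CellTiter-Glo luminescence.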
HT1080NT lethal: kills 2HG-producing HT-1080-NT fibrosarcoma cells | HT-1080-NT fibrosarcoma viability, CellTiter-Glo ATP luminescence, 48 h | Potency, µM (doses to about 46.1 µM), most hits filed as cytotoxic | hit rate 1.6% among 360,000;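 further: NT is the 2HG producing partner of a matched IDH1 knockdown line; nearly all actives have a fitted effect of over 55% in size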
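HT-1080-NT fibrosarcoma cells (2HG-overproducing), 750 cells/well in RPMI with 5% FBS, dosed after 2 h and incubated 48 h at 37C. CellTiter-Glo luminescence normalized to DMSO and no-cell wells; concentration-response curves fitted and classed.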
Of the large screens only hits and unclear results are named; the others gave an inactive call. Unless noted, the call rests on the fitted dose curve; in most records, active means well fitted curve in the direction sought with a large enough effect; inconclusive means small, poorly fitted or top-dose-only effect, or another doubt; inactive means no such curve, though single readings can be large; an effect the other way counts as inactive or inconclusive.

COC(=O)c1cnc(Nc2nc(C(N)COCc3ccccc3)cs2)nc1C(F)(F)F (centres undefined)	DT40 TDP1 CPT inconclusive, DT40 TDP1 no CPT 14.6µM
CCc1c(C)sc(NC(=O)c2ccco2)c1C#N	none
COc1ccc(CNC(=O)C2(C)Cc3c(-c4cccc(NC(C)=O)c4)ccnc3O2)cc1OC (centres undefined)	HT1080 IDH1KD tx inconclusive, DT40 TDP1 CPT inconclusive, DT40 TDP1 no CPT 18µM
CC(C)CC(N)c1csc(Nc2ccc(C(=O)N(C)Cc3ccccc3)cn2)n1 (centres undefined)	HT1080 IDH1KD tx 5.8µM, DT40 TDP1 CPT 5.17µM, DT40 TDP1 no CPT 5.8µM, HT1080NT lethal 4.61µM
CNC(=O)c1cc(C)c(-c2ccccc2)s1	DT40 TDP1 CPT inconclusive, DT40 TDP1 no CPT 20.6µM
CCCN1CCC(NC(=O)Nc2cccc3ccccc23)CC1	none
COc1ccc(NS(=O)(=O)c2cccc(C(=O)NCC(c3ccccc3)N(C)C)c2)cc1 (centres undefined)	DT40 TDP1 CPT inconclusive
O=C(Nc1nc2ccc(Cl)cc2s1)C1CC1	DT40 TDP1 no CPT inconclusive
O=[N+]([O-])c1ccc(Sc2cc[n+]([O-])c3ccccc23)c([N+](=O)[O-])c1	IL-1B inflam inh -108.2, HT1080 IDH1KD tx 18.4µM, DT40 TDP1 CPT 2.59µM, DT40 TDP1 no CPT 2.06µM, HT1080NT lethal 16.4µM
Cc1ccc(N(Cc2cc3ccc(C)cc3[nH]c2=O)S(=O)(=O)c2ccccc2)cc1	DT40 TDP1 no CPT inconclusive
O=C(Nc1ccc(N2CCOCC2)c(S(=O)(=O)Nc2ccccc2Cl)c1)c1ccc(F)cc1	IL-1B inflam inh -56, DT40 TDP1 CPT inconclusive, DT40 TDP1 no CPT inconclusive
O=C(c1ccc(Cl)cc1)N1CCC2CC1c1cc(-c3ccccc3)ccc12 (centres undefined)	DT40 TDP1 CPT 16µM
O=C(c1cc([N+](=O)[O-])ccc1N1CCOCC1)N1CCN(c2ccc([N+](=O)[O-])cc2)CC1	DT40 TDP1 CPT 13µM, DT40 TDP1 no CPT 15µM
O=c1c2ccccc2nc(-c2ccoc2)n1CCc1ccccc1	DT40 TDP1 CPT 7.3µM, DT40 TDP1 no CPT 6.5µM
COc1ccc(-n2c(SCC(=O)NCC3CCCO3)nc3ccccc3c2=O)cc1Cl (centres undefined)	DT40 TDP1 CPT 8.2µM, DT40 TDP1 no CPT 20.6µM
CC(=O)c1cccc(-n2nnnc2SCC(=O)Nc2cc(C)on2)c1	none
Cn1c(=O)[nH]c(=O)c2c1nc(Br)n2C/C=N/NC(=O)c1ccccc1	none (no result: IL-1B inflam inh)
C[C@H](CO)N1C[C@H](C)[C@@H](CN(C)Cc2ccc3c(c2)OCO3)Oc2cc(Br)ccc2S1(=O)=O	DT40 TDP1 CPT 21µM, DT40 TDP1 no CPT 7.3µM
OC[C@@H]1[C@@H](c2ccccc2)C(c2ccc(F)cc2)=NN1c1ccccc1	HT1080 IDH1KD tx inconclusive, DT40 TDP1 CPT inconclusive, DT40 TDP1 no CPT inconclusive, HT1080NT lethal inconclusive
Cc1ccc(S(=O)(=O)/N=C2\C(=O)c3ccccc3C([O-])=C2n2cc[n+](CCC(C)C)c2)cc1	HT1080 IDH1KD tx 10µM, DT40 TDP1 CPT 16µM, DT40 TDP1 no CPT 16µM, HT1080NT lethal inconclusive
Cc1ccc(S(=O)(=O)N(C)c2ccc(OCC(=O)Nc3cccc(-n4cnnn4)c3C)cc2)cc1	DT40 TDP1 CPT inconclusive, DT40 TDP1 no CPT inconclusive
COc1ccccc1NC(=O)c1nnn(Cc2ccccc2)c1NC(=O)C(F)(F)F	DT40 TDP1 CPT inconclusive, DT40 TDP1 no CPT 29.1µM
CCc1cccc2c1Sc1ccccc1CC2N1CCNCC1 (centres undefined)	IL-1B inflam inh -93, HT1080 IDH1KD tx inconclusive, DT40 TDP1 CPT 16µM, DT40 TDP1 no CPT 16µM
Cn1c(=NC(=O)c2ccc(S(=O)(=O)N3CCCC3)cc2)sc2cc(F)ccc21	none (no result: IL-1B inflam inh, HT1080 IDH1KD tx, HT1080NT lethal)
CC(C)(C)C(=O)NCCN1C(=O)S/C(=C\c2ccc([N+](=O)[O-])cc2)C1=O	IL-1B inflam inh -73.0, DT40 TDP1 CPT inconclusive, DT40 TDP1 no CPT 23.1µM
Cc1ccc2nc(/C(C#N)=C\c3cc(C)n(-c4cccc([N+](=O)[O-])c4)c3C)[nH]c2c1	IL-1B inflam inh inconclusive, HT1080 IDH1KD tx inconclusive, DT40 TDP1 CPT 8.2µM, DT40 TDP1 no CPT 9.2µM
O=C(O)C1OC(C(=O)O)C(C(=O)O)C1C(=O)O (centres undefined)	none
CC(CN1CCCCC1)OC(=O)C(C)(c1ccccc1)c1ccccc1 (centres undefined)	DT40 TDP1 CPT inconclusive, DT40 TDP1 no CPT 20.6µM
N#Cc1cc([N+](=O)[O-])ccc1N1CCCC1	DT40 TDP1 no CPT inconclusive
CC(=O)Nc1ccc(C(=O)OCC(=O)N(c2ccccc2)C2CCS(=O)(=O)C2)cc1 (centres undefined)	none
O=C(COc1ccccc1[N+](=O)[O-])OCC(=O)c1ccc(Br)s1	none
COC(=O)c1c(NC(=O)COc2ccc(Cl)cc2C)sc2c1CCCCC2	none (no result: IL-1B inflam inh, HT1080 IDH1KD tx, HT1080NT lethal)
COc1cc(OC)c(NC(=S)Nc2cccc(C)c2)cc1Cl	DT40 TDP1 no CPT 9.2µM
CC(C)CC(=O)Nc1cc(NC(=O)CC(C)C)cc(C(=O)NC(C)(C)C)c1	none
CC(=O)Nc1ccc(C(=O)COC(=O)c2cc(C)oc2C)c(F)c1	DT40 TDP1 CPT inconclusive, DT40 TDP1 no CPT inconclusive
CCOC(=O)C1CCCN(S(=O)(=O)c2cc(OCC(N)=O)c(C)cc2Cl)C1 (centres undefined)	IL-1B inflam inh -92
N#Cc1ccc(CN2CCC3(CC2)CCN(S(=O)(=O)c2ccccc2)CC3)cc1	DT40 TDP1 CPT inconclusive, DT40 TDP1 no CPT 16µM (no result: IL-1B inflam inh, HT1080 IDH1KD tx, HT1080NT lethal)
CCCCCCc1cc2cc(S(=O)(=O)c3ccc(F)cc3)c(=O)oc2cc1O	HT1080 IDH1KD tx inconclusive, DT40 TDP1 CPT 21µM, DT40 TDP1 no CPT inconclusive, HT1080NT lethal inconclusive
CCCCCOc1ccc(Cn2ccnc2)cc1[N+](=O)[O-]	DT40 TDP1 CPT inconclusive, DT40 TDP1 no CPT inconclusive
CCOCCCNC(=O)/C(C#N)=C/c1ccc(C(=O)OC)cc1	DT40 TDP1 CPT inconclusive
CCOc1nc(NCCO)nc(Nc2cc(Cl)ccc2OC)n1	DT40 TDP1 CPT inconclusive, DT40 TDP1 no CPT inconclusive
CC(=O)Nc1cccc(-c2ccnc3c2CC(C)(C(=O)NCc2cccc(Cl)c2)O3)c1 (centres undefined)	HT1080 IDH1KD tx inconclusive, DT40 TDP1 CPT 3.7µM, DT40 TDP1 no CPT 4.1µM, HT1080NT lethal inconclusive
c1ccc(Cn2c(-c3ccco3)nc3nc4ccccc4nc32)cc1	HT1080 IDH1KD tx inconclusive, DT40 TDP1 CPT 13µM, DT40 TDP1 no CPT inconclusive, HT1080NT lethal inconclusive
CC1(C(=O)Nc2cnc3ccccc3c2)CCN1C(=O)CCc1ccccc1 (centres undefined)	DT40 TDP1 CPT 18.4µM, DT40 TDP1 no CPT 18.4µM
Cc1nn2c(Nc3ccc(F)cc3)c3c(nc2c1-c1ccccc1)CCC3	none
Cc1c(Cl)cccc1NC(=S)NNc1ncc(C(F)(F)F)cc1Cl	IL-1B inflam inh -69, HT1080 IDH1KD tx inconclusive, DT40 TDP1 CPT inconclusive, DT40 TDP1 no CPT inconclusive, HT1080NT lethal inconclusive
